Measured values as given in PubChem BioAssay.
Activity calls are given as the source filed them.

Key:
[1] = test system: Human papillomavirus type 1a protein E7 (residues 44-93); test: HPV1a E7 fragment binders on microarrays, primary screen, biochemical, small-molecule microarray, residues 44-93, 635 nm fluorescence (AID 1108); conditions: small-molecule microarray binding, fluorescence 635 nm; higher = more signal;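 further: E7 fragment applied at 1 µg/mL in TBST for 1 h at 4 C; score combines spot fluorescence with its signal to noise ratio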
[2] = modulators of HCV replicon luciferase signal, primary screen, HCV replication inhibitor project, Huh7 cells, luciferase reporter (AID 1109); conditions: 48 h, higher = more signal;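 further: huh7 hepatoma cells harbouring a luciferase neomycin HCV replicon reporter; luciferase luminescence as measure of HCV replicon replication; test concentration not given here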
[3] = target: Left-right determination factor 2 (Homo sapiens) (UniProt O00292); test: LEFTY2 binders on small-molecule microarrays, primary screen, biochemical, small-molecule microarray, 635 nm fluorescence scan (AID 1110); conditions: LEFTY2 binding, higher = more signal
Left-right determination factor 2 (Homo sapiens), sequence (O00292 whole entry, looked up): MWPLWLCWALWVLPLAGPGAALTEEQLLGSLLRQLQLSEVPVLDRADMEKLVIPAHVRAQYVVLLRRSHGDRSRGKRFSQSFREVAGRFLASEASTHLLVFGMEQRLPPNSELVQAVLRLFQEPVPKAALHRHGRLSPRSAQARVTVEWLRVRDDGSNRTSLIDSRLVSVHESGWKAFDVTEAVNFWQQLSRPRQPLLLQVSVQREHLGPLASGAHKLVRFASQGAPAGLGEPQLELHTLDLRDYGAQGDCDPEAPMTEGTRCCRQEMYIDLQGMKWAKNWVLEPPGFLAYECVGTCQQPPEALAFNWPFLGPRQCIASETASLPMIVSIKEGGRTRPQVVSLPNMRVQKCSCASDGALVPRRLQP

[4] = target: Calmodulin-1 (Homo sapiens) (UniProt P0DP23); test: CALM1 binders on microarrays, EGTA buffer, profiling panel, biochemical, small-molecule microarray, Cy5-labelled CALM1 (AID 1111); conditions: Cy5-CALM1 binding fluorescence, higher = more signal;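 further: labelled calmodulin applied in Tris saline Tween buffer holding calcium plus EGTA and DTT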
[5] = target: Calmodulin-1 (Homo sapiens) (UniProt P0DP23); test: calcium-bound CALM1 binders on microarrays, profiling panel, artefact control for SMM control-protein annotation, biochemical, small-molecule microarray, Cy5-labelled CALM1, plus calcium (AID 1112); conditions: Cy5-CALM1 binding fluorescence, higher = more signal;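 further: score merges spot fluorescence with signal to noise from triplicate slides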
[6] = small-molecule microarray binders of probe aWnt5a, primary screen, biochemical, biotinylated probe, 635/667 nm fluorescence (AID 1113); conditions: higher = more signal;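 further: score merges 667 nm fluorescence intensity with signal-to-noise per printed feature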
[7] = small-molecule microarray binders of probe aShh, primary screen, biochemical, biotinylated probe, 635/667 nm fluorescence (AID 1114); conditions: higher = more signal;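 further: probe is biotin-labelled aShh protein from a stem cell growth factor screen; measures binding of labelled protein to compounds printed on the slide; score merges feature fluorescence at 667 nm with signal-to-noise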
[8] = small-molecule microarray binders of probe aNog, primary screen, biochemical, biotinylated probe, 635/667 nm fluorescence (AID 1115); conditions: higher = more signal;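 further: probe is biotinylated aNog protein used at 0.15 µg/mL for 1 h at 4 C; z-score combines 667 nm fluorescence of each spot with its signal to noise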
[9] = target: Torsin-1A-interacting protein 1 (Homo sapiens) (UniProt Q5JTV8); test: LAP1 binders from COS7 cell lysate, primary screen, small-molecule microarray, 635/667 nm fluorescence (AID 1116); conditions: COS7-hLAP1 lysate binding, 635 nm fluorescence, higher = more signal
Torsin-1A-interacting protein 1 (Homo sapiens), sequence (Q5JTV8 whole entry, looked up): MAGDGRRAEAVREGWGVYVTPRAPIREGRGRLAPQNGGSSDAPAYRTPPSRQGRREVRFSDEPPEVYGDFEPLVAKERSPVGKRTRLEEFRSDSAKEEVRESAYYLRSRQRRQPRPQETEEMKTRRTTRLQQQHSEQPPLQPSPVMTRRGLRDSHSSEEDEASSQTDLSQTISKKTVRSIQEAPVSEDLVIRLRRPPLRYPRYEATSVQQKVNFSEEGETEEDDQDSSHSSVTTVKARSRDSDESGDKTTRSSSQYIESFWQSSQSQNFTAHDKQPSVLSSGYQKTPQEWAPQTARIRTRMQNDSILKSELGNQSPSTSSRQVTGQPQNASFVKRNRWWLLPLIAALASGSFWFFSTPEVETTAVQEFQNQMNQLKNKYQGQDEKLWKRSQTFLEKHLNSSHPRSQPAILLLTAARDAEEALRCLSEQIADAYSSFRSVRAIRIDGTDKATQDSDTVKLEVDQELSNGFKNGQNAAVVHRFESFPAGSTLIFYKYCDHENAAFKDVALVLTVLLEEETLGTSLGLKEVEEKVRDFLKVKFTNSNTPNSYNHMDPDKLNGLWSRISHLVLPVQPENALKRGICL

[10] = target: Alpha-bungarotoxin (Bungarus multicinctus) (UniProt P60615); test: alpha-bungarotoxin binders on microarray, profiling panel, artefact control for SMM control protein annotation, biochemical, small-molecule microarray, Alexa647 label, 635/667 nm fluorescence (AID 1117); conditions: alpha-BTX-A647 binding fluorescence, higher = more signal
Alpha-bungarotoxin (Bungarus multicinctus), sequence (P60615 whole entry, looked up): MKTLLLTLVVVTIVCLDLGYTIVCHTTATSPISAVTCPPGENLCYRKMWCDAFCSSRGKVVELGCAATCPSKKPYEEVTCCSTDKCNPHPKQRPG

Albumin (Bos taurus) = Albumin (Bos taurus) (UniProt P02769); test: bovine serum albumin binders on microarray, profiling panel, artefact control for SMM control protein annotation, biochemical, small-molecule microarray, Alexa647 label, 635/667 nm fluorescence (AID 1118); conditions: BSA-A647 binding, fluorescence 635 nm, higher = more signal;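 further: score merges 667 nm emission intensity and signal-to-noise per printed compound spot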
Albumin (Bos taurus), sequence (P02769 whole entry, looked up): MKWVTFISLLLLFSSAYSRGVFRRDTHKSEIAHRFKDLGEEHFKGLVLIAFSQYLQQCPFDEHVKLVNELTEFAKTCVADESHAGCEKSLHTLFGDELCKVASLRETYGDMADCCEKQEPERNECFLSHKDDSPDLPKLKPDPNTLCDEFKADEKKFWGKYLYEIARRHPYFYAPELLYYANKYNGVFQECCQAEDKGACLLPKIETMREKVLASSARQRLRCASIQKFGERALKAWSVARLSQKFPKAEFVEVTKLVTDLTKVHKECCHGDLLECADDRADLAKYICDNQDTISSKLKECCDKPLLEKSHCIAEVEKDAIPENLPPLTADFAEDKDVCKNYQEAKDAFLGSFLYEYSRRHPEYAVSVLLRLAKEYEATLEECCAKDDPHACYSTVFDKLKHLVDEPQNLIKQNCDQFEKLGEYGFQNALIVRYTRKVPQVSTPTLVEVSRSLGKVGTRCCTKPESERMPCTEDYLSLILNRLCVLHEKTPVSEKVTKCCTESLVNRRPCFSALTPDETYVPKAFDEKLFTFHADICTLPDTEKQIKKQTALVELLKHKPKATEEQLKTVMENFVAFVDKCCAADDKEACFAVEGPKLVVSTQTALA

[11] = small-molecule microarray binders of probe aXIP, primary screen, biochemical, NeuroSMM set, 635/667 nm fluorescence (AID 1119); conditions: higher = more signal, called active from +8 up or from −8 down;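 further: probe is the protein aXip251-270 applied at 1 µg/mL to compound-printed slides; binding of probe to printed compounds measured as 667 nm fluorescence plus signal to noise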
[12] = small-molecule binders of probe aNOTCH3, primary screen, biochemical, small-molecule microarray, 635/667 nm fluorescence (AID 1120); conditions: higher = more signal;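 further: probe is a biotin-tagged antibody raised against NOTCH3 rather than NOTCH3 protein; score merges spot fluorescence near 667 nm with spot signal to noise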
[13] = small-molecule binders of probe aNOTCH2, primary screen, biochemical, small-molecule microarray, 635/667 nm fluorescence (AID 1121); conditions: higher = more signal;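 further: score merges feature fluorescence read at 667 nm with its signal to noise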
[14] = target: Carbonic anhydrase 2 (Homo sapiens) (UniProt P00918); test: CAII small-molecule binders, profiling panel, biochemical, small-molecule microarray, Alexa647-labelled CAII (AID 1122); conditions: CAII-A647 binding fluorescence, higher = more signal
[15] = COS7 lysate on small-molecule microarray, probe aHis, 635 nm (AID 1123); conditions: COS7 cell lysate, fluorescence, higher = more signal;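 further: z-score combines 667nm fluorescence intensity with signal-to-noise per printed compound spot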
[16] = compound binding in COS7 lysate, probe aLAP1, primary screen, cell lysate, small-molecule microarray (AID 1124); conditions: probe aLAP1, fluorescence, higher = more signal;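 further: lysate comes from COS7 cells expressing LAP1 and is applied at 0.3 µg/mL; score merges spot fluorescence near 667 nm with signal-to-noise over triplicate slides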
Sam68 (KHDRBS1) = test: Sam68 small-molecule binders, primary screen, biochemical, small-molecule microarray, 635 nm fluorescence (AID 1125); conditions: small-molecule microarray binding, higher = more signal;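 further: score merges 667 nm channel intensity with signal to noise over triplicate slides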
[17] = test system: Chordin-like protein 2 (CHRDL2); test: CHRDL2 small-molecule binders, primary screen, biochemical, small-molecule microarray, 635 nm fluorescence (AID 1126); conditions: small-molecule microarray binding, fluorescence 635 nm; higher = more signal;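 further: printed compound slides probed with Chrdl2 protein at 4 µg/mL for 1 h at 4 C; score merges 667 nm emission intensity with signal to noise over three replicate slides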
[18] = target: Concanavalin-A (Canavalia ensiformis) (UniProt P02866); test: ConA small-molecule binders, primary screen, artefact control for SMM control protein annotation, biochemical, small-molecule microarray, Alexa647 label, 635 nm (AID 1127); conditions: ConA-A647 binding fluorescence, higher = more signal;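 further: z combines 667 nm emission intensity with signal-to-noise across three replicate slides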
Concanavalin-A (Canavalia ensiformis), sequence (P02866 whole entry, looked up): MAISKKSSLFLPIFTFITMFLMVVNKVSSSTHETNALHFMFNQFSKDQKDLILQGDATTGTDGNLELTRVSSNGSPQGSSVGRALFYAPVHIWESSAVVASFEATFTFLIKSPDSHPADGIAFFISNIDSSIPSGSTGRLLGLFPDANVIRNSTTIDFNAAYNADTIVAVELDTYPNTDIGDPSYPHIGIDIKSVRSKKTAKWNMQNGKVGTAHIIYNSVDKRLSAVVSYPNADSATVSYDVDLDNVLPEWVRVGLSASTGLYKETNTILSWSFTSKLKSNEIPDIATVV

Structure (SMILES)	composite z-score [1]	z-score [2]	composite z-score [3]	composite z-score [4]	composite z-score [5]	composite z-score [6]	composite z-score [7]	composite z-score [8]	composite z-score [9]	composite z-score [10]	composite z-score (Albumin (Bos taurus))	composite Z-score [11]	composite z-score [12]	composite z-score [13]	composite z-score [14]	composite z-score [15]	composite z-score [16]	composite z-score (Sam68 (KHDRBS1))	composite z-score [17]	composite z-score [18]
COc1cccc([C@@H]2[C@@H](C)CC[C@H]3C(=O)N4[C@H](c5cccc(OC)c5)[C@@H](C)CC[C@H]4C(=O)N23)c1	0.27	0.533	0.767	-0.2	-0.781	-0.0853	-0.2	-0.0611	0.37	0.452	0.447	-0.155 (inactive)	0.0193	-0.0262	0.35	0.69	1.06	0.656	0.811	0.0858
O=C1C[C@@](C(=O)NC2CC2)(c2ccc([N+](=O)[O-])cc2)[C@@H](c2ccc(CO)cc2I)N1CC12CC3CC(CC(C3)C1)C2	1.37	-3.45	0.672	0.266	-0.151	0.0644	0.574	-0.0719	0.626	0.905	-0.344	0.381 (inactive)	0.0538	-0.19	0.473	1.64	2.12	1.12	0.224	1.1
COc1cc2c(cc1OC)CN(C(=O)[C@H]1[C@@H]3C(=O)O[C@@H](c4ccccc4)[C@@H](c4ccccc4)N3[C@@H](c3ccccc3OCCO)[C@]13C(=O)Nc1ccc(C#CC4(O)CCCCCC4)cc13)CC2	-0.178	-2.36	0.519	1.16	-0.407	0.0676	0.0684	-0.356	1.02	1.83	0.168	0.267 (inactive)	-0.0043	-0.0211	0.314	2.12	0.982	1.3	0.454	1.13
CO[C@H]1COC(=O)CC=C[C@H](C)[C@@H](OC)COC(=O)[C@H](Cc2ccccc2)NC(=O)CC=C[C@@H]1C	-1.64	-0.74	1.12	-1.67	-3.12	-0.144	-0.11	-0.537	-0.272	-1.24	-2.12	0.699 (inactive)	-0.132	-0.0743	-0.961	-0.566	-0.287	-0.777	1.46	-2.53
CC(C)[C@H]1NC(=O)[C@@]23C(=O)N[C@@H](Cc4ccccc4)C2[C@H](C)[C@@]2(C)O[C@H]2C3/C=C/C/C=C\CNC(=O)[C@H](C)NC1=O (stereo not given in full)	-0.473	0.631	-0.796	-0.703	-0.751	-0.284	-0.367	-0.32	-0.198	-1.12	-0.255	-0.0247 (inactive)	-0.25	-0.218	0.811	-0.281	-0.258	-0.762	-0.433	-0.671
C=CC[C@@]1(C(=O)NCC(O)CO)N=C(c2ccc(OCCCO)cc2)O[C@@H]1c1ccccc1CN=[N+]=[N-] (stereo not given in full)	1.43	-1.11	-1.44	0.778	-0.0262	-0.119	0.261	0.824	2.6	0.0177	0.988	0.536 (inactive)	-0.105	-0.0759	0.809	2.98	0.411	1.04	-0.834	-0.304
